Results filed as inconclusive are left out. Unmarked numbers belong to inactive results. Calls of active or inactive are those of the source. Calls follow the shape of the dose curve; as a rule, active = well fitted cell-killing curve with a large enough effect; inconclusive = small, poorly fitted or top-dose-only effect; inactive = no such curve, though single readings can be large or run the other way.
Test: qHTS of pediatric cancer cell lines to identify multiple opportunities for drug repurposing: Primary screen for LAN-5 cells (AID 1347100);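 as to activity change, negative = cytotoxic: plate controls were DMSO neutral control for no effect and bortezomib positive control for full effect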
Conditions: LAN-5 neuroblastoma viability, CellTiter-Glo luminescence, 48 h; series mostly up to 46 µM; activity change, negative = cytotoxic: at the top concentration
In short: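 Viability after 48 h compound treatment at 37C, 500-1,000 cells/well, read as ATP luminescence with CellTiter-Glo. Primary screens used 11-point (MIPE, 0.78 nM-46 µM) or 8-point (NPC, 0.59 nM-46 µM) final concentrations; follow-up screens used 11-point dilutions.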
Potency is read from the fitted curve at half-maximal effect.

Row | SMILES | Potency | activity change, negative = cytotoxic
1 | Cc1ccc(NC(=O)c2ccc(CN3CCN(C)CC3)cc2)cc1Nc1nc(-c2cccnc2)cs1 | 18.7 µM (active) | 
2 | CC(C)CN(C[C@@H](O)[C@H](Cc1ccccc1)NC(=O)O[C@H]1CO[C@H]2OCC[C@H]21)S(=O)(=O)c1ccc(N)cc1 | 18.7 µM (active) | 
3 | CCN(CC)CCCCNc1nc2cc(Cl)c(Cl)cc2nc1-c1ccc(-c2cccs2)s1 | 26.4 µM (active) | 
4 | CCOC(=O)[C@H](CCc1ccccc1)N[C@@H](C)C(=O)N1CCCC1C(=O)O (some centres undefined) |  | -2.95%
5 | O=c1[nH]nc(OCCCc2ccc(Cl)cc2)c(NCc2cccnc2)c1Br | 18.7 µM (active) | 
6 | COc1cc2ncn(-c3cc(OCc4ccccc4S(C)(=O)=O)c(C#N)s3)c2cc1OC |  | -15.7%
7 | CC(C)C[C@@H](N)[C@H](O)C(=O)N[C@H](C(=O)N[C@H](C(=O)N[C@@H](CC(=O)O)C(=O)O)C(C)C)C(C)C |  | -22.6%
8 | CN1CCC[C@H]1CCO[C@](C)(c1ccccc1)c1ccc(Cl)cc1 |  | -45.1%
9 | Cc1cnc(-c2cc(N3CCN(C(=O)CCS(C)(=O)=O)CC3)ncc2Cl)c(C)c1 |  | -29.2%
10 | CCN(CCO)CCCOc1ccc2c(Nc3cc(CC(=O)Nc4cccc(F)c4)[nH]n3)ncnc2c1 | 0.0372 µM (active) | 
11 | O=S(=O)(NCCNCC=Cc1ccc(Br)cc1)c1cccc2cnccc12 | 20.9 µM (active) | 
12 | CN1CC(=O)N2C(Cc3c([nH]c4ccccc34)[C@H]2c2ccc3c(c2)OCO3)C1=O (some centres undefined) |  | -5.51%
13 | CC[C@H](NC(=O)[C@H](C)NC)C(=O)N1C[C@@H](O)C[C@H]1Cc1c(-c2[nH]c3cc(F)ccc3c2C[C@H]2C[C@H](O)CN2C(=O)[C@H](CC)NC(=O)[C@H](C)NC)[nH]c2cc(F)ccc12 | 0.372 µM (active) | 
14 | Cc1cccc(Nc2nc(N[C@@H]3CCCC[C@H]3N)ncc2C(N)=O)c1 | 18.7 µM (active) | 
15 | C#CCN(C)CC1=Cc2ccccc2Oc2ccccc21 |  | -12.4%
16 | COc1ccc(-c2ccc3ncc4c(c3c2)n(-c2ccc(N3CCNCC3)c(C(F)(F)F)c2)c(=O)n4C)cn1 | 0.166 µM (active) | 
17 | O=c1cc(-c2ccc(O)c(O)c2)oc2cc(O)cc(O)c12 |  | -2.11%

Row | SMILES | Potency | activity change, negative = cytotoxic
18 | Cn1c(=O)c(Oc2ccc(F)cc2F)cc2cnc(NC3CCOCC3)nc21 |  | 1.96%
19 | CN[C@@H]1CN(c2ccc3c(=O)c(C(=O)O)cn(-c4nccs4)c3n2)C[C@@H]1OC | 1.02 µM (active) | 
20 | O=C(O)c1nc(=O)[nH]c(=O)[nH]1 |  | -3.28% [at 16.1 µM]
21 | CCC[C@H](Nc1nc(-c2ccc(NC(=O)NCC)c(OC)c2)ncc1C)c1cccnc1 | 0.0105 µM (active) | 
22 | CCCCCCCCCCCCCCCC(=O)O[C@H]1[C@@H](O)[C@@H](O)[C@@H]([C@H](NC(=O)[C@@H]2C[C@@H](CCC)CN2C)[C@H](C)Cl)O[C@@H]1SC |  | 12.3%
23 | COc1cc2nc(-c3cc(F)ccc3O)nc(N[C@@H]3CNC[C@@H]3C(C)(C)O)c2cc1OC | 13.2 µM (active) | 
24 | C[C@@H]1[C@H](C)CC[C@]2(C(=O)O)CC[C@]3(C)C(=CC[C@@H]4[C@@]5(C)CC[C@H](O)C(C)(C)[C@H]5CC[C@]43C)[C@@H]12 | 0.303 µM (active) | 
25 | CC[C@H]1OC(=O)[C@H](C)[C@@H](O[C@H]2C[C@@](C)(OC)[C@@H](O)[C@H](C)O2)[C@H](C)[C@@H](O[C@@H]2O[C@H](C)C[C@H](N(C)C)[C@H]2O)[C@](C)(O)C[C@H](C)C(=NOCOCCOC)[C@H](C)[C@@H](O)[C@]1(C)O |  | -29.9%
26 | O=C(NCCCCN1CCOCC1)c1cc2ccccc2o1 |  | 2.81%
27 | Cc1ccc(S(=O)(=O)Nc2nc3ccccc3nc2Nc2ccc3nsnc3c2)cc1 | 0.0323 µM (active) | 
28 | CC(C)(CO)[C@@H](O)C(=O)NCCC(=O)O |  | -0.159%
29 | CC(C)CNc1ccnc(NCc2csc(-c3ccccc3)n2)n1 | 14.8 µM (active) | 
30 | FC(F)(F)c1ccc(C=Cc2nc(COc3ccc(CCCCn4ccnn4)cc3)co2)cc1 | 0.0059 µM (active) | 
31 | CC1(C)OC2CC3C4CC(F)C5=CC(=O)C=CC5(C)C4C(O)CC3(C)[C@]2(C(=O)CO)O1 (some centres undefined) |  | 2.2%
32 | C[C@H]1O[C@@H](n2cc(F)c(=O)[nH]c2=O)[C@H](O)[C@H]1O | 13.2 µM (active) | 
33 | CC(C)N(CCCNC(=O)Nc1ccc(C(C)(C)C)cc1)C[C@H]1O[C@@H](n2cc(Br)c3c(N)ncnc32)[C@H](O)[C@H]1O | 23.5 µM (active) | 
34 | CCCCCOC(=O)Nc1nc(=O)n([C@@H]2O[C@H](C)[C@@H](O)C2O)cc1F (some centres undefined) |  | -17.9%

— PubChem BioAssay (NCATS)
